# The panel holds about 83,000 compounds, 20% with a hit somewhere; the sample as a whole holds those more often.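 Testing used 96-well plates and a 48-hour single-concentration exposure. Example: -40 means 40% of the starting cells died.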 Unmarked numbers belong to inactive results. Active and inactive are the calls of the source. Rule for the calls: active = growth percent below 10; inactive = the rest.
# Legend:
# Assay in all cases: NCI-60 one-dose screen, 48 h (100 = growth as untreated, 0 = no growth, -100 = all killed)
# Details in all cases: 10 µM unless noted
# HCT-15 colon = tested on: HCT-15 colon
# HT29 colon = tested on: HT29 colon
# SNB-75 CNS = tested on: SNB-75 CNS
# SNB-19 CNS = tested on: SNB-19 CNS
# U251 CNS = tested on: U251 CNS
# PC-3 prostate = tested on: PC-3 prostate
# SK-MEL-5 melanoma = tested on: SK-MEL-5 melanoma
# UACC-62 melanoma = tested on: UACC-62 melanoma
# LOX IMVI melanoma = tested on: LOX IMVI melanoma
# SK-MEL-28 melanoma = tested on: SK-MEL-28 melanoma
# SK-MEL-2 melanoma = tested on: SK-MEL-2 melanoma
# EKVX NSCLC = tested on: EKVX NSCLC
# SN12C renal = tested on: SN12C renal
# TK-10 renal = tested on: TK-10 renal
# ACHN renal = tested on: ACHN renal
# CAKI-1 renal = tested on: CAKI-1 renal
# A498 renal = tested on: A498 renal
# CCRF-CEM leukemia = tested on: CCRF-CEM leukemia
# MOLT-4 leukemia = tested on: MOLT-4 leukemia
# UO-31 renal = tested on: UO-31 renal
SMILES,growth (HCT-15 colon),growth (HT29 colon),growth (SNB-75 CNS),growth (SNB-19 CNS),growth (U251 CNS),growth (PC-3 prostate),growth (SK-MEL-5 melanoma),growth (UACC-62 melanoma),growth (LOX IMVI melanoma),growth (SK-MEL-28 melanoma),growth (SK-MEL-2 melanoma),growth (EKVX NSCLC) [%],growth (SN12C renal),growth (TK-10 renal),growth (ACHN renal),growth (CAKI-1 renal),growth (A498 renal),growth (CCRF-CEM leukemia),growth (MOLT-4 leukemia),growth (UO-31 renal)
O=S=Nc1ccc([N+](=O)[O-])cc1,85.2%,94.1%,88.7%,103%,91.6%,96.8%,101%,73%,71.2%,107%,98.4%,96.9,98.7%,84.9%,80.8%,78.9%,79.2%,101%,91.2%,–
CC(C(=O)n1cc(-c2ccccc2)c(-c2ccccc2)c1)c1ccccc1 (configuration not stated),112%,107%,92.9%,102%,91.1%,95.9%,99.1%,106%,97.8%,112%,104%,–,108%,98.8%,115%,91.6%,99.8%,103%,102%,88.6%
CCn1cc(C(=O)O)c(=O)c2cc(F)c(N3CCN(S(=O)(=O)c4ccc(Cl)cc4Cl)CC3)cc21,7.58% (active),1.87% (active),74.8%,26.2%,12.1%,1.6% (active),-55% (active),16.1%,-35.4% (active),107%,-18.1% (active),–,10.3%,12.4%,-54.6% (active),4.75% (active),-0.0481% (active),2.78% (active),1.8% (active),-13.4% (active)
CC/C(=C(\c1ccc(O)cc1)c1ccc(OCCN(C)CCN(C)C(=O)CCC(=O)c2c(C)[nH]c(/C=C3\N=C(c4ccc[nH]4)C=C3OC)c2C)cc1)c1ccccc1,34.3%,15.5%,92.4%,108%,63.2%,61.4%,78.2%,14.2%,33.6%,61.7%,96.8%,–,91.8%,117%,95.5%,71.4%,65.2%,40.8%,71.7%,46.9%
N=C(N)c1ccc(-c2ccc(-c3ccc(Cl)cc3)o2)nc1,-75.1% (active),-92.9% (active),-97.8% (active),-87.2% (active),-98.1% (active),-90% (active),-98.8% (active),-96.8% (active),-90.4% (active),-94.2% (active),-90.7% (active),–,-80.7% (active),-95.1% (active),-91.5% (active),-85.5% (active),-58.4% (active),-57.5% (active),102%,-85.8% (active)
COc1cc(C(=O)OCCCCCCCCCCC[P+](c2ccccc2)(c2ccccc2)c2ccccc2)ccc1O,0.0119% (active),1.83% (active),-75.7% (active),-54.9% (active),-89.8% (active),-22.3% (active),-98.1% (active),-16% (active),-97.7% (active),-66.1% (active),-32.1% (active),–,-70.1% (active),8.26% (active),-1.87% (active),-73.2% (active),-0.743% (active),-32.3% (active),-50.9% (active),-8.76% (active)
Cn1c(C(N)=O)cc2c1-c1nc(NC3CCCCC3)ncc1CCC2,90.5%,91.4%,104%,81.9%,83.8%,94.8%,95%,103%,89.6%,97.4%,105%,–,90.9%,89.4%,85.8%,83.3%,46%,93.9%,85.1%,67.2%
CC(=O)Nc1nc(C(=O)N2N=C(C)/C(=C/c3ccccc3)C2=O)cs1,105%,97.5%,95.5%,103%,104%,97.7%,108%,114%,98.7%,121%,94.6%,–,109%,107%,99.9%,98.9%,120%,98.7%,95.8%,80.9%

# Source: PubChem BioAssay (NCI)
